{"source": "the supplement of paper PMC6897291", "system": "RIVA", "experiment": "growth inhibition by drug plus 177Lu-lilotomab satetraxetan (1 - RLU/untreated control) (fraction); higher = stronger inhibition", "conditions": "177Lu-lilotomab satetraxetan 0.5 ug/ml", "experimental": "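RIVA (RI-1) ABC-DLBCL cells were pretreated or not for 18 h with 0.5 ug/ml 177Lu-lilotomab satetraxetan (600 MBq/mg), washed and seeded (3000 cells/well) on 384-well plates pre-printed with the Selleck Cambridge Cancer Compound library. Viability was read by RealTime-Glo luminescence on days 3-6 after seeding. Effect = 1 - RLU/mean RLU of the 48 untreated no-drug control wells per plate; Bliss score = (M-E)/(1-Fa).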"}
{"compound": "C[S+]([O-])c1ccc(-c2nc(-c3ccc(F)cc3)c(-c3ccncc3)[nH]2)cc1", "note": "(stereo not given)", "values": [{"measurement": "growth inhibition by drug plus 177Lu-lilotomab satetraxetan", "setting": "10 nM, time (day): 3", "value": 0.668}, {"measurement": "growth inhibition by drug plus 177Lu-lilotomab satetraxetan", "setting": "10 nM, time (day): 4", "value": 0.678}, {"measurement": "growth inhibition by drug plus 177Lu-lilotomab satetraxetan", "setting": "10 nM, time (day): 5", "value": 0.684}, {"measurement": "growth inhibition by drug plus 177Lu-lilotomab satetraxetan", "setting": "10 nM, time (day): 6", "value": 0.677}, {"measurement": "growth inhibition by drug plus 177Lu-lilotomab satetraxetan", "setting": "100 nM, time (day): 3", "value": 0.322}, {"measurement": "growth inhibition by drug plus 177Lu-lilotomab satetraxetan", "setting": "100 nM, time (day): 4", "value": 0.441}, {"measurement": "growth inhibition by drug plus 177Lu-lilotomab satetraxetan", "setting": "100 nM, time (day): 5", "value": 0.432}, {"measurement": "growth inhibition by drug plus 177Lu-lilotomab satetraxetan", "setting": "100 nM, time (day): 6", "value": 0.451}]}
{"compound": "Cc1csc(-c2nnc(Nc3ccc(Oc4ncccc4-c4ccnc(N)n4)cc3)c3ccccc23)c1", "values": [{"measurement": "growth inhibition by drug plus 177Lu-lilotomab satetraxetan", "setting": "10 nM, time (day): 3", "value": 0.482}, {"measurement": "growth inhibition by drug plus 177Lu-lilotomab satetraxetan", "setting": "10 nM, time (day): 4", "value": 0.52}, {"measurement": "growth inhibition by drug plus 177Lu-lilotomab satetraxetan", "setting": "10 nM, time (day): 5", "value": 0.572}, {"measurement": "growth inhibition by drug plus 177Lu-lilotomab satetraxetan", "setting": "10 nM, time (day): 6", "value": 0.659}, {"measurement": "growth inhibition by drug plus 177Lu-lilotomab satetraxetan", "setting": "100 nM, time (day): 3", "value": 0.496}, {"measurement": "growth inhibition by drug plus 177Lu-lilotomab satetraxetan", "setting": "100 nM, time (day): 4", "value": 0.552}, {"measurement": "growth inhibition by drug plus 177Lu-lilotomab satetraxetan", "setting": "100 nM, time (day): 5", "value": 0.581}, {"measurement": "growth inhibition by drug plus 177Lu-lilotomab satetraxetan", "setting": "100 nM, time (day): 6", "value": 0.676}]}
{"compound": "COc1ccc(-c2ccc3c(N4CCOCC4)nc(N4C[C@@H](C)O[C@@H](C)C4)nc3n2)cc1CO", "values": [{"measurement": "growth inhibition by drug plus 177Lu-lilotomab satetraxetan", "setting": "10 nM, time (day): 3", "value": 0.514}, {"measurement": "growth inhibition by drug plus 177Lu-lilotomab satetraxetan", "setting": "10 nM, time (day): 4", "value": 0.598}, {"measurement": "growth inhibition by drug plus 177Lu-lilotomab satetraxetan", "setting": "10 nM, time (day): 5", "value": 0.603}, {"measurement": "growth inhibition by drug plus 177Lu-lilotomab satetraxetan", "setting": "10 nM, time (day): 6", "value": 0.621}, {"measurement": "growth inhibition by drug plus 177Lu-lilotomab satetraxetan", "setting": "100 nM, time (day): 3", "value": 0.475}, {"measurement": "growth inhibition by drug plus 177Lu-lilotomab satetraxetan", "setting": "100 nM, time (day): 4", "value": 0.552}, {"measurement": "growth inhibition by drug plus 177Lu-lilotomab satetraxetan", "setting": "100 nM, time (day): 5", "value": 0.55}, {"measurement": "growth inhibition by drug plus 177Lu-lilotomab satetraxetan", "setting": "100 nM, time (day): 6", "value": 0.529}]}
{"compound": "Cc1cnc(NC(=O)Nc2cc(Br)c(C)cc2OC[C@@H]2CNCCO2)cn1", "values": [{"measurement": "growth inhibition by drug plus 177Lu-lilotomab satetraxetan", "setting": "10 nM, time (day): 3", "value": 0.47}, {"measurement": "growth inhibition by drug plus 177Lu-lilotomab satetraxetan", "setting": "10 nM, time (day): 4", "value": 0.531}, {"measurement": "growth inhibition by drug plus 177Lu-lilotomab satetraxetan", "setting": "10 nM, time (day): 5", "value": 0.56}, {"measurement": "growth inhibition by drug plus 177Lu-lilotomab satetraxetan", "setting": "10 nM, time (day): 6", "value": 0.57}, {"measurement": "growth inhibition by drug plus 177Lu-lilotomab satetraxetan", "setting": "100 nM, time (day): 3", "value": 0.176}, {"measurement": "growth inhibition by drug plus 177Lu-lilotomab satetraxetan", "setting": "100 nM, time (day): 4", "value": 0.216}, {"measurement": "growth inhibition by drug plus 177Lu-lilotomab satetraxetan", "setting": "100 nM, time (day): 5", "value": 0.235}, {"measurement": "growth inhibition by drug plus 177Lu-lilotomab satetraxetan", "setting": "100 nM, time (day): 6", "value": 0.246}]}
{"compound": "CCN(CC)CCCCNc1ncc2cc(-c3cc(OC)cc(OC)c3)c(NC(=O)NC(C)(C)C)nc2n1", "values": [{"measurement": "growth inhibition by drug plus 177Lu-lilotomab satetraxetan", "setting": "10 nM, time (day): 3", "value": 0.539}, {"measurement": "growth inhibition by drug plus 177Lu-lilotomab satetraxetan", "setting": "10 nM, time (day): 4", "value": 0.564}, {"measurement": "growth inhibition by drug plus 177Lu-lilotomab satetraxetan", "setting": "10 nM, time (day): 5", "value": 0.587}, {"measurement": "growth inhibition by drug plus 177Lu-lilotomab satetraxetan", "setting": "10 nM, time (day): 6", "value": 0.597}, {"measurement": "growth inhibition by drug plus 177Lu-lilotomab satetraxetan", "setting": "100 nM, time (day): 3", "value": 0.393}, {"measurement": "growth inhibition by drug plus 177Lu-lilotomab satetraxetan", "setting": "100 nM, time (day): 4", "value": 0.447}, {"measurement": "growth inhibition by drug plus 177Lu-lilotomab satetraxetan", "setting": "100 nM, time (day): 5", "value": 0.445}, {"measurement": "growth inhibition by drug plus 177Lu-lilotomab satetraxetan", "setting": "100 nM, time (day): 6", "value": 0.439}]}
